# Source: PubChem BioAssay
# Shown is part of a subset that was picked to be rich in hits.
# CBX7 AlphaScr: blocks human CBX7 binding to H3K27me3 peptide. O95931. AlphaScreen His6-CBX7 / biotin-H3K27me3 peptide binding; stronger effect = lower value. normalised signal (fraction of DMSO) (test concentration not listed). 66,000 tested, 1.1% active. AID 1224903; in the data active = normalised signal below about 0.5
# Target sequence (O95931 whole entry, looked up): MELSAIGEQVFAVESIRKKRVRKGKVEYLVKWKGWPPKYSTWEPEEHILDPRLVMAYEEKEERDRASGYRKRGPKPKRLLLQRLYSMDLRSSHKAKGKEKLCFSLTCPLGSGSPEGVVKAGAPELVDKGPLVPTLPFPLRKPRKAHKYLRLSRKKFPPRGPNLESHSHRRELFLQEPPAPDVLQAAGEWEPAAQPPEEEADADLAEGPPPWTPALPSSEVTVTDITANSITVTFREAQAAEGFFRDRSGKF
# Hits are given with their value; n = inactive.
SMILES,CBX7 AlphaScr
C#CCN1CCC2=C(C1)c1c(O)cc(C(C)C(C)CCCCC)cc1OC2(C)C (stereo not given),n
COc1ccc(NC(=O)CN2C(=O)CN=C(c3ccccc3Cl)c3cc(Cl)ccc32)cc1OC,n
COc1ccc2[nH]c(C)c(CCNCc3cccc4ccccc34)c2c1,n
CCOC(=O)C1(c2ccccc2)CCN(CC(=O)Nc2cc(Cl)ccc2OC)CC1,n
COc1ccc2c3c1OC1C[C@@H](OC(C)=O)C=C[C@@]31CN(C)CC2 (stereo not given in full),n
O=C(c1ccccc1)c1cc(Br)ccc1NC(=O)c1c(F)cccc1F,n
CCOC(=O)C1(c2ccccc2)CCN(CC(=O)Nc2cccc(Cl)c2)CC1,0.35
CCCc1ccc(OCC(=O)Nc2ccc(Cl)cc2C(=O)c2ccccc2)cc1,n
CCC(=O)N1CC(=O)Nc2ccc(Cl)cc2C1c1ccc(F)cc1 (stereo not given),n
COc1ccc2[nH]c(C)c(CCNCc3ccc(C#N)cc3)c2c1,0.26
COc1ccc(CNCCC2(c3ccccc3)CCOC(C)(C)C2)cc1OC (stereo not given),n
CNc1ccc(Br)cc1C(=O)c1ccccc1Cl,n
Cc1nc2cc(-c3ccc(Cl)cc3)nn2c(C)c1CCC(=O)N1CCC2(CC1)OCCO2,n
CCC(C)n1[nH]c(=O)c2c1NC(=O)CSC2c1ccc(Cl)cc1 (stereo not given),n
COc1ccccc1NC(=O)CN1C(=O)CN=C(c2ccccc2)c2ccccc21,n
CC1N=C(c2ccccc2F)c2cc(Cl)ccc2N(CC(=O)Nc2ccc(N(C)C)cc2)C1=O (stereo not given),0.27
CC1N=C(c2ccccc2)c2cc(Cl)ccc2N(CC(=O)Nc2ccc(N(C)C)cc2)C1=O (stereo not given),n
O=c1c2ccccc2nc(/C=C/c2cccnc2)n1-c1ccc(F)c(Cl)c1,n
Cc1ccc(NC(=O)CN2C(=O)C(C)N=C(c3ccccc3F)c3cc(Cl)ccc32)cc1C (stereo not given),n
CCOC(=O)C1(c2ccccc2)CCN(CC(=O)Nc2ccc(F)cc2)CC1,n
COc1ccc2[nH]c(C)c(CCNCC(C)(C)C)c2c1,n
CCOC(=O)C1(c2ccccc2)CCN(CC(=O)Nc2ccc(OC(F)(F)F)cc2)CC1,n
CNc1ccc(C)cc1C(=O)c1cccc(Br)c1,0.42
Clc1cccc(C2CC(c3cccnc3)Nc3ncnn32)c1 (stereo not given),n
CCCCCC(C)C(C)c1cc(OC)c2c(c1)OC(C)(C)C1=C2CN(CC(N)=O)CC1 (stereo not given),0.38
